25 compounds from article PMC4336329 (PLoS ONE, 2015) can be followed below.

The structures appear in SMILES notation. Hit rate of the full screen: of about 310,000 compounds, about 14,000 (4.5%) showed an effect of 50% or more. Effects have a minus sign here. The list comes from a sample in which strong results are over-represented; it also holds similar structures and randomly drawn compounds.
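Also: peak tail current of the secondary pulse compared with the same well before compound.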

human ether-à-go-go-related gene (hERG) potassium channel, sequence (Q12809 whole entry, looked up): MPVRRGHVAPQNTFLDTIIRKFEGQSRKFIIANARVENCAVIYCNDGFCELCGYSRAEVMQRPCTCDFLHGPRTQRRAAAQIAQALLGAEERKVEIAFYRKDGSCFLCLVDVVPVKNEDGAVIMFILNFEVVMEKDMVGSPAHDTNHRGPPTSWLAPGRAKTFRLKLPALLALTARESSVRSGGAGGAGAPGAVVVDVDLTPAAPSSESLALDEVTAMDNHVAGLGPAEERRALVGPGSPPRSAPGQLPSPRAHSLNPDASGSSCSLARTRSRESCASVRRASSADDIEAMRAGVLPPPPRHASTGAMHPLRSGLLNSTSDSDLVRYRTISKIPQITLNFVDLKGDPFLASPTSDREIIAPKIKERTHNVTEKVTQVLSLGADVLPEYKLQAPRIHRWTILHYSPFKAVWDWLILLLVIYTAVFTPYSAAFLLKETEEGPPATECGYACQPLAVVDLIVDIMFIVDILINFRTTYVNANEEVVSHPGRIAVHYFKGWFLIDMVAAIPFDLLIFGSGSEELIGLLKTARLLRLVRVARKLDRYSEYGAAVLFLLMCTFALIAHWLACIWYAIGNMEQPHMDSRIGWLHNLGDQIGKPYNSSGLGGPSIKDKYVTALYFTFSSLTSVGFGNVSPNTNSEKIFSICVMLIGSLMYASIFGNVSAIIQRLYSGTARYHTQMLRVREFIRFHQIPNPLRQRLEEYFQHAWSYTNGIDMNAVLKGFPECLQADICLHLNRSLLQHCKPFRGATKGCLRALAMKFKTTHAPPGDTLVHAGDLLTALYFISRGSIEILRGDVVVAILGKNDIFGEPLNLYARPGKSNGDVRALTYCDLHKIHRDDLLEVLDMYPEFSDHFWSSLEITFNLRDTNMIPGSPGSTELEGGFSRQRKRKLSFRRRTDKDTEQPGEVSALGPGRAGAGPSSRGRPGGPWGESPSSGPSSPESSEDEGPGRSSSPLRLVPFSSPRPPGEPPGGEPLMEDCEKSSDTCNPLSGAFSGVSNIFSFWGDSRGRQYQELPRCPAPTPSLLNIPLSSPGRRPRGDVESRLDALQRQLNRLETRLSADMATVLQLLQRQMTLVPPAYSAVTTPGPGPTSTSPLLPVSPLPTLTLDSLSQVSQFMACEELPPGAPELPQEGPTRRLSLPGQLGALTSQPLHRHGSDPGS

The experiment concerns the target human ether-à-go-go-related gene (hERG) potassium channel (human, UniProt Q12809). Kind of experiment: primary screen, population patch clamp on CHO cells stably expressing hERG; higher = less effect of the substance.
In the case of `CC(Nc1nc(-c2ccccc2F)nc2ccccc12)c1ccccc1` (stereo not shown), the “hERG current change (%, negative = inhibition) at 10uM” value is -3.87%. Regarding `Cc1ccc(-c2csc(NC(=O)C3=NN(c4ccccc4)C(=O)CC3)n2)cc1`, the “hERG current change (%, negative = inhibition) at 10uM” value is recorded as 3.35%. On to `COCCCNC(=O)c1ccc(NS(C)(=O)=O)cc1`, for which the “hERG current change (%, negative = inhibition) at 10uM” value is given as -2.85%. The value for `Cc1c(NC(=O)COC(=O)c2cc(-c3ccc(-c4ccccc4)cc3)nc3ccccc23)c(=O)n(-c2ccccc2)n1C` was 28.4%. On to `COc1ccc(-n2c(/C=C/c3ccc4c(c3)OCO4)nc3ccccc3c2=O)cc1`, for which the “hERG current change (%, negative = inhibition) at 10uM” value is -55.3%.

As for `O=C(O)c1cc([N+](=O)[O-])ccc1NCc1ccccn1`, the “hERG current change (%, negative = inhibition) at 10uM” value was 12.7%. For the compound `CCC(C)(C(=O)NC1CCCCC1)N(Cc1ccco1)C(=O)CC1NC(=O)NC1=O` (stereo not shown), the “hERG current change (%, negative = inhibition) at 10uM” value is 5.88%. Take `COc1ccccc1N1C(=O)CC(N2CCN(c3ccc([N+](=O)[O-])cc3)CC2)C1=O` (stereo not shown): the “hERG current change (%, negative = inhibition) at 10uM” value was -68.6%.

For the compound `Cc1ccc(N(CC(=O)Nc2c(C)cccc2C)S(C)(=O)=O)cc1`, the “hERG current change (%, negative = inhibition) at 10uM” value came to 1.65%.

As for `COc1cc(-c2nnc(SC/C=C/c3ccccc3)n2N)cc(OC)c1OC`, the “hERG current change (%, negative = inhibition) at 10uM” value is on record as -3.66%.

As for `O=C(NCCO)Nc1ccc2nsnc2c1`, the “hERG current change (%, negative = inhibition) at 10uM” value turned out to be -5.93%.

On to `O=C(COC(=O)/C=C/c1ccc(OC(F)F)cc1)NCCN1C(=O)CSC1=O`, for which the “hERG current change (%, negative = inhibition) at 10uM” value is -60.8%.

As for `COC(=O)C1=CNC=C(C(=O)OC)C1c1ccc(Cl)cc1`, the “hERG current change (%, negative = inhibition) at 10uM” value worked out at -8.91%. The value for `Cc1nn(C)cc1CN1CCC(CO)(CCOc2ccccc2)CC1` was -22.6%; that for `COc1ccc(OC)c(C(=O)COC(=O)c2c(OC)cccc2OC)c1` was 8.03%; that for `C#CCNC(=O)[C@H](Cc1ccc(C(=O)c2ccccc2)cc1)NC(=O)OC(C)(C)C` was 19.5%. As to `N#Cc1nc(-c2ccco2)oc1NCCCN1CCOCC1`, the “hERG current change (%, negative = inhibition) at 10uM” value is -54.9%. Turning to `COc1ccc(-c2nnc(NC(=O)C(C)C)o2)cc1`, the “hERG current change (%, negative = inhibition) at 10uM” value is -3.15%.

`CCOC(=O)C1(Cc2cccc(F)c2)CCN(Cc2cnn(CC)c2C)CC1`: the “hERG current change (%, negative = inhibition) at 10uM” value is listed as -16.6%. The value for `Cc1csc(Nc2ccc(Cl)cc2)[n+]1-c1ccc(Cl)cc1.[Br-]` was 14.9%.

With `COc1ccc(S(=O)(=O)N2CCCCCC2)cc1NC(=O)CN1C(=O)NC(C)(c2ccccc2)C1=O` (stereo not shown), the “hERG current change (%, negative = inhibition) at 10uM” value is listed as -31.4%. To `CCN1CCN(Cc2ccc(NC(=O)c3ccc(C)c(NC(=O)c4csc(-c5ccncc5)n4)c3)cc2C(F)(F)F)CC1` belongs 7.22%; to `CCN1CCN(C(=O)c2cc3nc(-c4ccccc4)cc(C(F)(F)F)n3n2)CC1`, -22%; to `Cn1cc(Br)c(C(=O)N/N=C/c2cccc(OC3CSC3)c2)n1`, -2.36%. As to `CCOC(=O)N1CCC(Nc2c(NCCN3CCN(c4cccc(Cl)c4)CC3)c(=O)c2=O)CC1`, the “hERG current change (%, negative = inhibition) at 10uM” value is reported as -0.879%.
